The source made the active and inactive calls.
Columns and labels:
[1] = system: Human papillomavirus type 1a protein E7 (residues 44-93); assay: small molecules binding HPV E7 44-93 – biochemical, small-molecule microarray, residues 44-93, 635 nm fluorescence, primary screen (AID 1108); conditions: fluorescence 635 nm, higher = more signal;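 also: E7 fragment applied at 1 µg/mL in TBST for 1 h at 4 C; score combines spot fluorescence with its signal to noise ratio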
[2] = hepatitis C replication reporter changes, two-sided – Huh7 cells, luciferase reporter, HCV replication inhibitor project, primary screen (AID 1109); conditions: Huh7 HCV replicon luciferase reporter, 48 h; higher = more signal;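 also: huh7 hepatoma cells harbouring a luciferase neomycin HCV replicon reporter; luciferase luminescence as measure of HCV replicon replication; test concentration not given here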
[3] = molecular target: Left-right determination factor 2 (Homo sapiens) (UniProt O00292); assay: small molecules binding LEFTY2 protein – biochemical, small-molecule microarray, 635 nm fluorescence scan, primary screen (AID 1110); conditions: higher = more signal
[4] = molecular target: Calmodulin-1 (Homo sapiens) (UniProt P0DP23); assay: small molecules binding calmodulin-1 with EGTA – biochemical, small-molecule microarray, Cy5-labelled CALM1, profiling panel (AID 1111); conditions: Cy5-CALM1 binding fluorescence, higher = more signal;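 also: labelled calmodulin applied in Tris saline Tween buffer holding calcium plus EGTA and DTT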
[5] = molecular target: Calmodulin-1 (Homo sapiens) (UniProt P0DP23); assay: small molecules binding Ca-loaded calmodulin-1 – biochemical, small-molecule microarray, Cy5-labelled CALM1, plus calcium, artefact control for SMM control-protein annotation, profiling panel (AID 1112); conditions: Cy5-CALM1 binding fluorescence, higher = more signal;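 also: score merges spot fluorescence with signal to noise from triplicate slides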
[6] = probe aWnt5a binding to arrayed compounds – biochemical, biotinylated probe, 635/667 nm fluorescence, primary screen (AID 1113); conditions: small-molecule microarray, higher = more signal;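 also: score merges 667 nm fluorescence intensity with signal-to-noise per printed feature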
[7] = probe aShh binding to arrayed compounds – biochemical, biotinylated probe, 635/667 nm fluorescence, primary screen (AID 1114); conditions: small-molecule microarray, higher = more signal;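 also: probe is biotin-labelled aShh protein from a stem cell growth factor screen; measures binding of labelled protein to compounds printed on the slide; score merges feature fluorescence at 667 nm with signal-to-noise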
[8] = probe aNog binding to arrayed compounds – biochemical, biotinylated probe, 635/667 nm fluorescence, primary screen (AID 1115); conditions: small-molecule microarray, higher = more signal;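 also: probe is biotinylated aNog protein used at 0.15 µg/mL for 1 h at 4 C; z-score combines 667 nm fluorescence of each spot with its signal to noise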
[9] = molecular target: Torsin-1A-interacting protein 1 (Homo sapiens) (UniProt Q5JTV8); assay: compound microarray binding of lysate hLAP1 – cell lysate, small-molecule microarray, COS7 lysate, 635/667 nm fluorescence, primary screen (AID 1116); conditions: 635 nm fluorescence, higher = more signal
[10] = molecular target: Alpha-bungarotoxin (Bungarus multicinctus) (UniProt P60615); assay: compounds binding labelled alpha-BTX control protein – biochemical, small-molecule microarray, Alexa647 label, 635/667 nm fluorescence, artefact control for SMM control protein annotation, profiling panel (AID 1117); conditions: alpha-BTX-A647 binding fluorescence, higher = more signal
Albumin (Bos taurus) = Albumin (Bos taurus) (UniProt P02769); assay: compounds binding labelled BSA control protein – biochemical, small-molecule microarray, Alexa647 label, 635/667 nm fluorescence, artefact control for SMM control protein annotation, profiling panel (AID 1118); conditions: BSA-A647 binding, fluorescence 635 nm, higher = more signal;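 also: score merges 667 nm emission intensity and signal-to-noise per printed compound spot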
[11] = probe aXIP binding to arrayed compounds – biochemical, NeuroSMM set, 635/667 nm fluorescence, primary screen (AID 1119); conditions: small-molecule microarray, higher = more signal, called active from +8 up or from −8 down;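 also: probe is the protein aXip251-270 applied at 1 µg/mL to compound-printed slides; binding of probe to printed compounds measured as 667 nm fluorescence plus signal to noise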
[12] = probe aNOTCH3 binding on compound microarray – biochemical, small-molecule microarray, 635/667 nm fluorescence, primary screen (AID 1120); conditions: higher = more signal;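 also: probe is a biotin-tagged antibody raised against NOTCH3 rather than NOTCH3 protein; score merges spot fluorescence near 667 nm with spot signal to noise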
[13] = probe aNOTCH2 binding on compound microarray – biochemical, small-molecule microarray, 635/667 nm fluorescence, primary screen (AID 1121); conditions: higher = more signal;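 also: score merges feature fluorescence read at 667 nm with its signal to noise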
[14] = molecular target: Carbonic anhydrase 2 (Homo sapiens) (UniProt P00918); assay: compounds binding carbonic anhydrase 2 – biochemical, small-molecule microarray, Alexa647-labelled CAII, profiling panel (AID 1122); conditions: CAII-A647 binding fluorescence, higher = more signal
[15] = COS7 lysate on small-molecule microarray, probe aHis, 635 nm (AID 1123); conditions: COS7 cell lysate, fluorescence, higher = more signal;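 also: z-score combines 667nm fluorescence intensity with signal-to-noise per printed compound spot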
[16] = probe aLAP1 signal on lysate-treated microarray – cell lysate, small-molecule microarray, COS7 lysate, primary screen (AID 1124); conditions: probe aLAP1, fluorescence, higher = more signal;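 also: lysate comes from COS7 cells expressing LAP1 and is applied at 0.3 µg/mL; score merges spot fluorescence near 667 nm with signal-to-noise over triplicate slides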
Sam68 (KHDRBS1) = assay: compounds binding KHDRBS1 protein – biochemical, small-molecule microarray, 635 nm fluorescence, primary screen (AID 1125); conditions: higher = more signal;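 also: score merges 667 nm channel intensity with signal to noise over triplicate slides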
[17] = system: Chordin-like protein 2 (CHRDL2); assay: compounds binding chordin-like 2 – biochemical, small-molecule microarray, 635 nm fluorescence, primary screen (AID 1126); conditions: fluorescence 635 nm, higher = more signal;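 also: printed compound slides probed with Chrdl2 protein at 4 µg/mL for 1 h at 4 C; score merges 667 nm emission intensity with signal to noise over three replicate slides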
[18] = molecular target: Concanavalin-A (Canavalia ensiformis) (UniProt P02866); assay: compounds binding concanavalin A lectin – biochemical, small-molecule microarray, Alexa647 label, 635 nm, artefact control for SMM control protein annotation, primary screen (AID 1127); conditions: ConA-A647 binding fluorescence, higher = more signal;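 also: z combines 667 nm emission intensity with signal-to-noise across three replicate slides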
Concanavalin-A (Canavalia ensiformis), sequence (P02866 whole entry, looked up): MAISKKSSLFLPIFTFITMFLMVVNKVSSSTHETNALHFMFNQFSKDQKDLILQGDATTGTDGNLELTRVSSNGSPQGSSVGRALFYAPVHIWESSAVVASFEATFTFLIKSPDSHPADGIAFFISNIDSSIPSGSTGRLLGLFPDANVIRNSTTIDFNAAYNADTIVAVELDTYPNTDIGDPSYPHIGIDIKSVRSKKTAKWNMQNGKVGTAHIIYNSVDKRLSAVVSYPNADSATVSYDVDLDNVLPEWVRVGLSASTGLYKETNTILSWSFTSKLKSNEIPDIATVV

Left-right determination factor 2 (Homo sapiens), sequence (O00292 whole entry, looked up): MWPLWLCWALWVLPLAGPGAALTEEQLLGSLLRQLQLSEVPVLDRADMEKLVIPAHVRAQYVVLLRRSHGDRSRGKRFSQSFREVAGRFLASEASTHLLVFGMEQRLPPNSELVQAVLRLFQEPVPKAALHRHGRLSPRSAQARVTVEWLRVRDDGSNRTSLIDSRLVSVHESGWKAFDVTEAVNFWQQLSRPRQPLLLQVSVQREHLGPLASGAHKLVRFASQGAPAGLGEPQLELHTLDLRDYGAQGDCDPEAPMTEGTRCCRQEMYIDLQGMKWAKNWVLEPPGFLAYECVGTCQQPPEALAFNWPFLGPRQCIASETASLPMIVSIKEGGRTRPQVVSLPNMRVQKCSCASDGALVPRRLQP
Albumin (Bos taurus), sequence (P02769 whole entry, looked up): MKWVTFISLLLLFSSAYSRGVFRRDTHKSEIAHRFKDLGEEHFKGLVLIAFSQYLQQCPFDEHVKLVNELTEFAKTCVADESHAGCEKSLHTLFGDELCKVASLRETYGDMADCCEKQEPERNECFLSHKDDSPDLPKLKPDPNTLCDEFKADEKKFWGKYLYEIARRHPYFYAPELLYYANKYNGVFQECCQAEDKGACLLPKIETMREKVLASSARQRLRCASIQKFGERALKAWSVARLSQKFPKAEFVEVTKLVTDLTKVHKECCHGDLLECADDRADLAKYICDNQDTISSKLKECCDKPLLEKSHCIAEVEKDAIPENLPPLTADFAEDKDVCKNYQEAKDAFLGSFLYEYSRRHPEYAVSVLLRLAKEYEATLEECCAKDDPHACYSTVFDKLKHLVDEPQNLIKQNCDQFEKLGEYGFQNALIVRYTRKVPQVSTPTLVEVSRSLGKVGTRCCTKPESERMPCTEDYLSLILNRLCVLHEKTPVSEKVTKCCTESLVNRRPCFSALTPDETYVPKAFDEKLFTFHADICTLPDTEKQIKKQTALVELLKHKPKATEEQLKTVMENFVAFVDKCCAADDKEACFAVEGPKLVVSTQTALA
Alpha-bungarotoxin (Bungarus multicinctus), sequence (P60615 whole entry, looked up): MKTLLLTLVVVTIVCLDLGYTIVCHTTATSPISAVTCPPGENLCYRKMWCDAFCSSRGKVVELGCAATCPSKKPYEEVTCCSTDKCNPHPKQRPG
Torsin-1A-interacting protein 1 (Homo sapiens), sequence (Q5JTV8 whole entry, looked up): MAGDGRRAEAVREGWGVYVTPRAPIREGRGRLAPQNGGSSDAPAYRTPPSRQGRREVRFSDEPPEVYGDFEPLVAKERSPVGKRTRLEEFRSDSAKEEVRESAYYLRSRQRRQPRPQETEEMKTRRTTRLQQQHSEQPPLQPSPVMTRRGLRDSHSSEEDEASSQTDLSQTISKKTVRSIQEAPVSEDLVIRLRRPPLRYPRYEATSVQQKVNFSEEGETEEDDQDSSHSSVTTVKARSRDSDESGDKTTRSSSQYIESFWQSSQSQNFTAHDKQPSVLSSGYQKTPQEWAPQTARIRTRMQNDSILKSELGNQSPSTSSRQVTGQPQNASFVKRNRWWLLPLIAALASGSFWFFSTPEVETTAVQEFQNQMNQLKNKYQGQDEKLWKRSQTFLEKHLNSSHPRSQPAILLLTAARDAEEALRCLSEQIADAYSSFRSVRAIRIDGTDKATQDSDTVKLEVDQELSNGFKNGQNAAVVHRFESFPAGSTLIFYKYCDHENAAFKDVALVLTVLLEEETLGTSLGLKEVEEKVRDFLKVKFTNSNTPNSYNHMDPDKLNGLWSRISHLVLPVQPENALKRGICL

Row | SMILES | composite z-score [1] | z-score [2] | composite z-score [3] | composite z-score [4] | composite z-score [5] | composite z-score [6] | composite z-score [7] | composite z-score [8] | composite z-score [9] | composite z-score [10] | composite z-score (Albumin (Bos taurus)) | composite Z-score [11] | composite z-score [12] | composite z-score [13] | composite z-score [14] | composite z-score [15] | composite z-score [16] | composite z-score (Sam68 (KHDRBS1)) | composite z-score [17] | composite z-score [18]
1 | COC(=O)c1c2oc(c1C(=O)OC)C(=O)N[C@H](Cc1ccccc1)Cn1cc(nn1)C1(CCCCC1)NC(=O)N[C@H](CO)CC2 | -1.21 | 0.0733 | -0.161 | -0.311 | -0.0933 | -0.105 | 0.0639 | 0.0119 | 0.459 | 2.39 | 0.264 | 0.605 (inactive) | -0.0113 | -0.15 | 0.765 | 0.856 | 0.474 | 0.0112 | -0.2 | -1.71
2 | C=C(C(=O)CC[C@H](OC(=O)c1ccccc1-c1ccccc1C(=O)O)c1ccc(OCCO)cc1)C(C)C | 1.38 | -1.26 | 0.0164 | 0.275 | -0.37 | 0.204 | 0.0639 | 1.14 | 0.735 | 0.971 | 0.816 | -0.691 (inactive) | 0.0282 | -0.106 | 0.59 | 1.61 | -0.284 | 0.884 | -0.0766 | 0.708
3 | Cc1ccc(S[C@]2(C(=O)NC3CC3)CC(=O)N(C3Cc4ccccc4C3)[C@@H]2c2ccc(CO)cc2I)cc1 | 0.451 | -2.14 | -1.05 | 2.09 | -0.628 | -0.0758 | -0.375 | 0.144 | -0.623 | -0.0871 | -0.15 | -0.216 (inactive) | -0.283 | -0.121 | 0.535 | 0.897 | 1.68 | -0.5 | -0.486 | 0.0714
4 | CCCC=C(CCC)[C@@H](NC(=O)c1ccc(C(=O)OC)cc1)c1ccc(C(=O)OC)cc1 | 0.981 | -0.682 | -0.634 | 1.48 | 1.06 | 0.313 | 1.45 | -0.316 | 0.253 | -0.037 | 0.781 | 0.0466 (inactive) | 0.0847 | 0.0522 | 0.203 | 2.45 | 0.718 | 0.417 | 0.031 | 0.251
5 | CC(C)(C)OC(=O)CC[C@]1(C(N)=O)N=C(c2ccc(OCCCO)cc2)O[C@H]1c1ccccc1N=[N+]=[N-] | 0.97 | 0.697 | -0.143 | 1.53 | 1.1 | 0.0371 | 0.232 | 0.886 | 0.791 | 1.43 | 0.426 | 0.59 (inactive) | 0.156 | -0.084 | 0.791 | 1.61 | 0.242 | 0.522 | -0.416 | 0.741
6 | C=CCNC(=O)[C@@H]1[C@H]2C(=O)O[C@H](c3ccccc3)[C@H](c3ccccc3)N2[C@H](c2ccc(OCCO)cc2)[C@@]12C(=O)Nc1ccc(C#CCNC(N)=O)cc12 | 1.24 | -0.658 | -0.463 | 1.47 | 0.472 | -0.0051 | -0.349 | -0.361 | 0.0307 | 0.782 | 0.567 | 0.0324 (inactive) | -0.076 | -0.13 | 0.336 | 0.813 | 0.268 | 1.33 | -0.822 | 0.6
7 | CC1C2C(CCCO)=CC(C3C(=O)N(C(N)=O)C(=O)C23)N1Cc1cccc(OC(F)(F)F)c1 (stereo not given) | 0.0396 | -1.07 | 0.246 | 0.366 | 0.41 | -0.096 | 0.13 | 0.528 | 1.26 | 1.32 | 1 | 0.649 (inactive) | -0.068 | -0.114 | 0.699 | 1.22 | 0.147 | 1.33 | 0.0627 | -0.0715
8 | CN(C)CCCCNC(=O)[C@H]1C[C@H]2C(=O)N[C@@H](CCCCN(C)C)C(=O)N2[C@H]1c1ccc(O)cc1 | -1.01 | 0.448 | 0.435 | -0.362 | -0.873 | -0.128 | -0.229 | -0.0446 | -0.178 | 0.457 | -0.155 | 0.151 (inactive) | -0.0918 | -0.0262 | 0.518 | -0.28 | 0.224 | -0.093 | 1.15 | 0.224
9 | [N-]=[N+]=NCc1ccccc1C[C@@]1(C(=O)NCCN2CCOCC2)N=C(c2ccc(OCCCO)cc2)O[C@@H]1c1ccccc1 | 1.39 | -2.6 | -0.58 | 1.26 | 0.683 | 0.0391 | 0.358 | 0.35 | 1.06 | 1.19 | 0.818 | 1.03 (inactive) | 0.307 | -0.106 | 0.655 | 2.77 | 0.136 | 1.19 | -0.879 | 0.944
10 | O=C1O[C@H](c2ccccc2)[C@H](c2ccccc2)N2[C@H]1[C@@H](C(=O)O)[C@]1(C(=O)Nc3ccccc31)[C@H]2c1ccc(OCCO)cc1 | 1.45 | 0.042 | -0.242 | 1.58 | 0.5 | -0.0977 | -0.187 | -0.574 | 0.811 | 0.968 | 1.03 | -0.617 (inactive) | 0.0576 | 0.024 | 0.749 | 1.79 | 0.59 | 1.16 | -0.192 | 0.864
11 | COCCCNC(=O)[C@@]1(c2ccc([N+](=O)[O-])cc2)CC(=O)N(C2CCCCC2)[C@@H]1c1ccc(CO)cc1I | -0.191 | -1.9 | -0.199 | 0.582 | -0.0952 | -0.0051 | -0.0904 | 0.968 | 1.17 | 0.302 | -0.102 | 2.09 (inactive) | -0.095 | 0.0409 | 0.427 | 2.23 | 0.426 | 1.03 | 0.151 | 1.14

From PubChem BioAssay
